57 compounds from the supplement of paper PMC11150407 can be followed below.

Structures can show the parent of a compound that is named as a salt. Screen size: about 2,100 compounds; about 180 (8.6%) showed an effect of 50% or more. The sample as a whole holds a higher share of strong results than the screen did.

This assay has as its system MOLM1 and UCSD/AML1 (averaged). Description: cell viability relative to DMSO control (POC); higher = less growth inhibition. The conditions noted are these: 1 µM; 72 h. As to the method:
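Primary viability screen in the 3q26 EVI1-high AML cell lines MOLM1 and UCSD/AML1 (1.5e3 cells/well, 384-well), compounds at 1 uM for 72 h. ATP CellTiter-Glo read-out given as percent of viable cells over DMSO control (POC), averaged over duplicates. DMSO was the negative control and 5 uM etoposide the positive control. This mapping covers the MicroSource Spectrum and Selleck anticancer libraries (drug names).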
Turning to `O=c1cc(-c2cccc3c2Sc2ccccc2S3)oc(N2CCOCC2)c1`, the cell viability worked out at 69.4%.
The figure for `O=C(O)CCCCCCCCCCCC[C@@H]1C=CCC1` is 93.9%; for `CS(=O)(=O)CCCCN=C=S` it is 84.4%.
With `COc1ccc(-c2oc3cc(OC)c(OC)c(OC)c3c(=O)c2OC)cc1OC`, the cell viability was determined as 101%.
As for `CC(=O)OCC(=O)[C@@]1(O)CCC2C3CCC4=CC(=O)C=C[C@]4(C)[C@@]3(F)[C@@H](O)C[C@@]21C` (some centres not stated), the cell viability turned out to be 78.1%.
As to `N#CCNC(=O)c1ccc(-c2ccnc(Nc3ccc(N4CCOCC4)cc3)n2)cc1` [Momelotinib (CYT387)], the cell viability turned out to be 51.4%.
As for `Cc1nc(N)sc1-c1ccnc(Nc2ccc(N3CCOCC3)cc2)n1`, the cell viability amounted to 46.7%.
As for `O=C(O)c1ccccc1`, the cell viability was 98.9%.
The value for `CC(CCC(=O)O)[C@H]1CCC2C3C[C@H](O)[C@@H]4C[C@H](O)CC[C@]4(C)C3CC[C@@]21C` (stereo partly drawn) [alpha-HYDROXYDEOXYCHOLIC ACID] was 107%.
The value for `CC(C)(C)c1cnc(CSc2cnc(NC(=O)C3CCNCC3)s2)o1` was 2.81%.
As to `Cc1cc(/C=C/c2ccc3cc(N(C)C)ccc3[n+]2C)c(C)n1-c1ccccc1`, the cell viability was 29.3%.
Take `C[C@@H]1CC[C@@]23CCC4(C)[C@@](C=CC5[C@@]6(C)CC[C@H](O)C(C)(C)C6CC[C@]54C)(OC2=O)C3[C@H]1C` (some centres not stated): the cell viability worked out at 90.8%.
As to `C=C1C(=O)[C@]23[C@H](CC[C@@H]1[C@@H]2O)[C@]12CO[C@@]3(O)[C@H](O)[C@H]1C(C)(C)CC[C@@H]2O`, the cell viability amounted to 94.3%.
On to `CC1(C)CC2C1CCC1(C)OC2(C)CCC1O` (configuration not stated), for which the cell viability was determined as 91.4%.
Regarding `CC(C)=CCC/C(C)=C/COc1ccc2ccc(=O)oc2c1`, the cell viability came out at 92.6%.
For `CC(C)(C)NCC(O)c1ccc(O)c(CO)c1` (racemic), the cell viability stood at 93.2%.
The figure for `O=C(O)c1cc2cc(Cl)ccc2[nH]1` is 98.1%.
The figure for `O=C1c2c(O)ccc(O)c2C(=O)c2c(NCCNCCO)ccc(NCCNCCO)c21` [Mitoxantrone Hydrochloride] is 2.15%.
`O=C1c2c(O)cccc2Cc2cccc(O)c21`: the cell viability is 102%.
`O=C1c2c(O)ccc(O)c2C(=O)c2c(NCCNCCO)ccc(NCCNCCO)c21`: the cell viability came out at 8.27%.
On to `O=C1c2cccc(O)c2C(=O)c2c(O)cccc21`, for which the cell viability worked out at 104%.
With `NCCOB(c1ccccc1)c1ccccc1`, the cell viability turned out to be 117%.
The figure for `CC(C)CCC[C@@H](C)[C@H]1CC[C@H]2[C@@H]3CC(=O)[C@H]4C[C@@H](O)CC[C@]4(C)[C@H]3CC[C@]12C` [5alpha-CHOLESTAN-3beta-OL-6-ONE] is 107%.
Take `Cc1ccc(C(=O)N(CCCN)[C@@H](c2nc3cc(Cl)ccc3c(=O)n2Cc2ccccc2)C(C)C)cc1`: the cell viability is 15.3%.
On to `Cc1ccc(C(=O)N(CCCN)[C@@H](c2oc3cc(Cl)ccc3c(=O)c2Cc2ccccc2)C(C)C)cc1`, for which the cell viability was 13.4%.
The figure for `CC(=O)O[C@@H]1C[C@H]2C(C)(C)C(=O)CC[C@]2(C)[C@H]2CC[C@@]3(C)[C@H](c4ccoc4)OC(=O)[C@H]4O[C@]43[C@@]21C` is 100%; for `CNC(=O)c1ccc(N2C(=S)N(c3ccc(C#N)c(C(F)(F)F)c3)C(=O)C2(C)C)cc1F` [MDV3100 (Enzalutamide)] it is 102%; for `CC(C)CC(NC(=O)[C@H](C)N)C(=O)O` (mixture of isomers) it is 105%.
Regarding `COc1cc(C)c(C(=O)Oc2cc(C)c(C(=O)O)c(O)c2C)c(OC)c1C`, the cell viability was 109%.
In the case of `CNS(=O)(=O)c1ccc(NC(=O)c2ccccc2C(=O)O)cc1`, the cell viability is 110%.
The value for `Nc1nc(=O)c2[nH]c(=O)cnc2[nH]1` was 112%.
On to `C[C@]12CCC(=O)C=C1C=C[C@@H]1[C@@H]2CC[C@@]2(C)[C@H]1CC[C@@]21CCC(=O)O1`, for which the cell viability stood at 83.2%.
As to `CN1CCC(CNc2ccc3ncc(-c4cccc(OC(F)(F)F)c4)n3n2)CC1` [SGI-1776 free base], the cell viability was 80%.
On to `O=c1c(O)cc([C@H]2Oc3cc(O)cc(O)c3C[C@H]2O)cc2c([C@H]3Oc4cc(O)cc(O)c4C[C@H]3O)cc(O)c(O)c12`, for which the cell viability was 104%.
On to `CN1CCN(CCOc2cc(OC3CCOCC3)c3c(Nc4c(Cl)ccc5c4OCO5)ncnc3c2)CC1` [Saracatinib (AZD0530)], for which the cell viability turned out to be 47.7%.
In the case of `C=CC(=O)N1CCC[C@@H](n2nc(-c3ccc(Oc4ccccc4)cc3)c3c(N)ncnc32)C1`, the cell viability was 60.3%.
Consider `Cc1ccc2c(c1)CC[C@H]1CC(=O)CC[C@]21C`, for which the cell viability worked out at 104%.
The figure for `CC(=O)N1CCCC1C(=O)O` (configuration not stated) is 108%; for `CN(N=O)C(=O)N[C@@H](C=O)[C@@H](O)[C@H](O)[C@H](O)CO` [Streptozotocin (Zanosar)] it is 37.4%; for `O=C[C@H](O)[C@@H](O)[C@H](O)CO` it is 121%.
On to `CC(=O)N[C@@H](C=O)[C@@H](O)[C@H](O)[C@H](O)CO`, for which the cell viability is 107%.
The figure for `CC(=O)O[C@H]1CC[C@]2(C)[C@H]3CC=C4[C@@H]5CC(C)(C)CC[C@]5(C(=O)O)CC[C@@]4(C)[C@]3(C)CC[C@H]2C1(C)C` is 102%.
In the case of `COC(=O)[C@@]1(C)CCC[C@]2(C)c3ccc(O)c(C(C)C)c3CCC12` (some centres not stated), the cell viability amounted to 109%.
As to `COC(=O)c1cc(O)c(=O)c2c(O)c(O)ccc2c1`, the cell viability stood at 109%.
Consider `Cc1cnc(-c2cnc(NCCNc3ccc(C#N)cn3)nc2-c2ccc(Cl)cc2Cl)[nH]1`, for which the cell viability stood at 133%.
As for `Cc1cc(=O)oc2c(O)c(O)ccc12`, the cell viability was 93.6%.
Turning to `C=C1CCC(C2CC(=O)OC2=O)C(=O)CCC2C1CC2(C)C` (configuration not stated), the cell viability was 104%.
Take `FC(F)c1nc2ccccc2n1-c1nc(N2CCOCC2)nc(N2CCOCC2)n1`: the cell viability came out at 26.8%.
Turning to `CCOC(=O)c1c(C)cc(O)c(C=O)c1O`, the cell viability worked out at 98.9%.
With `CC(=O)/C(=C\c1ccccc1)CC(=O)O`, the cell viability was determined as 118%.
The value for `COC(=O)C[C@H]1C(C)(C)C(=O)[C@@H]2CC3=C(CC[C@]4(C)C3=CC(=O)O[C@H]4c3ccoc3)[C@@]1(C)C2=O` was 93.4%; that for `CN1CCN(c2cccc(Nc3nc4c(-c5ccc(S(C)(=O)=O)cc5)cccn4n3)c2)CC1` was 33.3%.
Regarding `CC1=CC2C(CC1=O)C(C)=CCC2C(C)C` (configuration not stated), the cell viability amounted to 92.7%.
Take `COc1ccc(-c2cc(=O)c3c(OC)c(OC)c(OC)c(OC)c3o2)cc1`: the cell viability is 89.9%.
The figure for `CC(=O)/N=c1/sc(S(N)(=O)=O)nn1C` is 112%; for `CSCC[C@H](NC=O)C(=O)N[C@@H](Cc1ccccc1)C(=O)O` it is 105%.
Regarding `CC(=O)O[C@@H]1CC[C@@]2(C)C(C[C@@H](OC(C)=O)[C@@]3(C)C4=CC(=O)O[C@@H](c5ccoc5)[C@]4(C)CCC23)C1(C)C` (stereo partly drawn) [3alpha-ACETOXYDIHYDRODEOXYGEDUNIN], the cell viability was 82%.
